Results on 172 sequences are retold here after PMC6212790, “How bacterial xenogeneic silencer rok distinguishes foreign from self DNA in its resident genome”.

In all, about 33,000 sequences were measured (“e-score”: median about -0.037, highest 2% from about 0.34 on). For the sample, the highest values were picked, then their nearest neighbours and some sequences at random.

The target in the assay is T1, GST-Rok (full length) (Bacillus subtilis subsp. subtilis str. …, UniProt O34857 1-191).
T1 sequence: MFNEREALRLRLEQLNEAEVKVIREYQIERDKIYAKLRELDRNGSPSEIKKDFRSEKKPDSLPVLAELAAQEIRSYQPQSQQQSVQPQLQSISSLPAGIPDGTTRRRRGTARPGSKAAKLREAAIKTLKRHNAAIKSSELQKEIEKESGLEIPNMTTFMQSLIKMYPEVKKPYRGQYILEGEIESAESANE
Nature of the assay: protein binding microarray; Rok is a gene silencer of Bacillus subtilis; high values mean tight binding. To be noted: protein: recombinant; tags: GST (pTH5325, pDEST15-Magic modified); dsDNA, one strand shown. Summed up:
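Every oligonucleotide joins a 25-mer constant primer to a 35-mer variable part drawn from a de Bruijn sequence of order 10, so each non-palindromic 8-mer appears at least 32 times and each palindromic 8-mer 16 times. The preference for every 8-mer is reported as a unitless, rank-based enrichment score (E-score). This score spans 0.5 for the most favored 8-mer to −0.5 for the most disfavored.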
In the case of GAATAGGC, the binding signal came out at -0.173 E-score. Turning to AATAAACG, the binding signal was 0.0748 E-score. The value for CGCAATAA was 0.185 E-score; that for TAGCTATA was 0.346 E-score. Then CTATAGTA, with 0.365 E-score. Then AGGAAGAA, with -0.0233 E-score. Take ATAGGTGA: the binding signal is 0.0572 E-score. Consider CGGCGGCA, for which the binding signal was -0.198 E-score. As to ATTACTAC, the binding signal turned out to be 0.355 E-score. The value for ATATTAAC was 0.298 E-score; that for AGATGAAC was 0.165 E-score. On to CATAAAAG, for which the binding signal turned out to be 0.102 E-score. The value for ACTCTACT was 0.27 E-score. The value for ATTGAAGA was 0.204 E-score. Then TGGTATAA, with 0.349 E-score; and CTACATGA, with 0.347 E-score; and CCTAGTTA, with 0.209 E-score.

Turning to GCCTGTAC, the binding signal turned out to be -0.0711 E-score. The value for GTATAATA was 0.407 E-score; that for AACTAAAT was 0.362 E-score; that for GTACCTAC was 0.353 E-score. With AATATTCC, the binding signal was 0.131 E-score.

For GGCTAGTA, the binding signal was 0.0598 E-score.

Turning to CTTCACAA, the binding signal was 0.035 E-score. Then ACGGGTTC, with -0.114 E-score; and GAACCCAA, with -0.176 E-score.

For CAGCATTC, the binding signal was 0.0234 E-score. The value for CTCACAGA was -0.131 E-score; that for ATGCATTG was 0.0725 E-score.

With AGTAGAGA, the binding signal came out at 0.265 E-score. Turning to AACGACTC, the binding signal is -0.0273 E-score.

With ATAGATAA, the binding signal amounted to 0.297 E-score.

As for CTAGGAAG, the binding signal is -0.0907 E-score. The value for ACGGTAGA was 0.365 E-score; that for CATTATAC was 0.265 E-score. Then AATATTAT, with 0.208 E-score. On to CGCTCTGA, for which the binding signal is -0.0888 E-score.

On to GTACGGTA, for which the binding signal came to 0.232 E-score. Take ATTTGGGA: the binding signal was -0.131 E-score.

As to TGTATTAA, the binding signal came out at 0.241 E-score. Then AGTGACAT, with 0.101 E-score. Then ATATACAA, with 0.389 E-score; and AGAAAGAT, with 0.0756 E-score.

With AATTTACT, the binding signal worked out at 0.384 E-score.

Turning to GCTCCTAC, the binding signal worked out at -0.158 E-score. Then AATCATTA, with 0.158 E-score; and TGCGGGAA, with -0.19 E-score.

For the sequence CACTCAAC, the binding signal stood at -0.00301 E-score.

As for AATGAATT, the binding signal is 0.29 E-score. Then AGACTGGA, with -0.123 E-score; and CTGGACTA, with 0.0592 E-score; and ATTTATTC, with 0.219 E-score. Then TACCATAA, with 0.336 E-score; and CGTAATTA, with 0.328 E-score; and CCTGTTGA, with -0.00587 E-score.

Take ATCTCTAA: the binding signal amounted to 0.0544 E-score.

GTAAGAAA: the binding signal is 0.327 E-score.

Take GTAGAAAA: the binding signal is 0.387 E-score.

Turning to GATGGAGA, the binding signal is -0.0862 E-score. Then CGAAACCA, with -0.108 E-score; and ACAACTAT, with 0.33 E-score; and AATATATG, with 0.33 E-score. Regarding CACCAGTA, the binding signal stood at -0.00869 E-score. The value for ACAGTATA was 0.343 E-score; that for CCCGTTTC was -0.0198 E-score. The value for ATATATGA was 0.287 E-score. The value for ATAACAAT was 0.266 E-score. ACATGTAG: the binding signal was found to be 0.338 E-score. Then CAAGTCAA, with 0.171 E-score. For AAAAACCG, the binding signal is -0.0149 E-score.

On to CTTATATC, for which the binding signal turned out to be 0.141 E-score.

As for CTCTATCA, the binding signal was found to be -0.0321 E-score. Take AATACACA: the binding signal was 0.234 E-score.

Take ACAGGTCT: the binding signal was -0.119 E-score. The value for CTATGTAA was 0.185 E-score; that for CAAAGTTA was 0.0253 E-score; that for CTCTTCGC was 0.197 E-score. The value for ACGCAGTA was 0.125 E-score. Then CCAACTGC, with -0.00979 E-score; and ATGTATAA, with 0.385 E-score; and TAGTAGAA, with 0.439 E-score.

As for CAATAACG, the binding signal was 0.0291 E-score. The value for CGTTAAGA was -0.0916 E-score; that for CCGTACCG was -0.185 E-score. For TTCTACAA, the binding signal turned out to be 0.392 E-score. Then GTAGAAGA, with 0.247 E-score. As for GATAATAA, the binding signal was 0.369 E-score. Then ATCTACTG, with 0.382 E-score; and ACACTATA, with 0.245 E-score. The value for AATGGGAG was -0.0919 E-score. Then CTCACTCA, with 0.0449 E-score; and AGTAATTA, with 0.381 E-score. As for CCTATCAA, the binding signal is 0.161 E-score.

For the sequence AGATAGAT, the binding signal was determined as 0.386 E-score.

With CGGAGCCG, the binding signal was -0.191 E-score. Then AGCGGTTA, with -0.138 E-score. Then ACAGTGTA, with 0.268 E-score; and CTTACTAC, with 0.169 E-score. The value for AACCACCT was -0.126 E-score.

Take ACGGTATA: the binding signal was determined as 0.252 E-score. The value for AGCTGCCT was -0.125 E-score; that for ATTTACAA was 0.368 E-score. Then AGAAGCTA, with 0.0762 E-score. The value for CCCTACTA was -0.0153 E-score; that for ACGGTTGC was -0.00987 E-score; that for AGATATAT was 0.395 E-score. Take CTAAATAG: the binding signal was 0.172 E-score. Then CGAGTAGA, with 0.0915 E-score; and CATTACCA, with 0.14 E-score. The value for AAAGACAA was 0.02 E-score; that for GTTATGAA was 0.155 E-score; that for AATTATAT was 0.407 E-score. Then CGATAGAG, with -0.134 E-score.

Turning to CCGGCAGC, the binding signal turned out to be -0.14 E-score. The value for ATATTTTG was 0.297 E-score; that for AACTAGTA was 0.471 E-score. The value for ACAAACTG was 0.127 E-score; that for AGTTCTAT was 0.213 E-score; that for CTAGTAGA was 0.404 E-score.

As to CTTGTATA, the binding signal amounted to 0.219 E-score. Consider TTAGATAA, for which the binding signal came to 0.251 E-score. Then AAAGTCGC, with 0.0343 E-score. Then CATTGAAA, with -0.0384 E-score; and CGATATAG, with 0.191 E-score; and GCGGTATA, with 0.347 E-score.

On to AGTGAATG, for which the binding signal was 0.0707 E-score.

Regarding AGAATAAG, the binding signal worked out at 0.105 E-score. Then GCATATTA, with 0.242 E-score; and ACTCTCCA, with -0.0297 E-score.

For the sequence GAATTCCA, the binding signal is 0.0902 E-score. In the case of GTAAACAA, the binding signal worked out at 0.0786 E-score. As to GGTTGTAC, the binding signal came to 0.114 E-score. Then CGTAAATA, with 0.343 E-score. The value for TTGGTAAA was 0.217 E-score; that for CGCGGCAA was 0.00655 E-score. The value for CGAAATTC was 0.341 E-score; that for AACCCAAC was 0.212 E-score. On to ATATTTTC, for which the binding signal was found to be 0.326 E-score. Then CCTAACGA, with -0.117 E-score.

On to ATTGATCG, for which the binding signal was 0.0726 E-score. Then CGTGATAA, with 0.124 E-score; and TAATAGGA, with 0.202 E-score; and AAGCTATA, with 0.231 E-score. The value for CCGGTAAA was 0.107 E-score; that for GGAAATAC was 0.101 E-score. Regarding AGTGGTAG, the binding signal turned out to be 0.393 E-score. Then AGATTAAG, with 0.135 E-score; and GAACACCA, with -0.0539 E-score. Then CTATACTC, with 0.137 E-score; and ACGGTAGC, with 0.139 E-score; and AACGTAGT, with 0.0637 E-score.

Take GGTAGTAA: the binding signal was determined as 0.335 E-score.

On to TCTAGAAA, for which the binding signal came out at 0.222 E-score. As to AAAGTACG, the binding signal was 0.22 E-score. Regarding GAAGTAAA, the binding signal was 0.237 E-score. The value for ATAATATC was 0.274 E-score. Then GGTTGGTA, with 0.109 E-score; and AGCCGGAT, with -0.184 E-score; and CTGTACCA, with -0.0416 E-score. As to AATCTATG, the binding signal was 0.174 E-score.

As for ATACCGAT, the binding signal is 0.342 E-score. The value for AGCATTAT was 0.255 E-score; that for GAAACGGC was -0.103 E-score; that for GACATACA was 0.0575 E-score. On to CACAGTAG, for which the binding signal is 0.0684 E-score. Then ATATGTTC, with 0.184 E-score; and AGTTTGAC, with -0.0534 E-score; and ACTTTTAA, with 0.158 E-score. With AGAGTCGA, the binding signal was -0.0761 E-score. Then TTACTAAA, with 0.32 E-score. In the case of AATTACCT, the binding signal was found to be 0.357 E-score.

As for GCTGCTGA, the binding signal came to -0.177 E-score.
